Data published in PubChem BioAssay (EPA / NIEHS).
Records with an inconclusive call do not appear. Active and inactive are the calls of the source. The calls were made as follows: active = hit-call score of the fitted dose curve at least 0.9, where 1 is the maximum; inconclusive = response in the unintended direction; inactive = score below 0.9.

Molecular target: human RAR-related Orphan Receptor gamma (RORg), RORC (gene 6097) (UniProt P51449)
Assay: ATG_RORg_TRANS: Attagene TRANS-FACTORIAL HepG2 Assay for human RAR-related Orphan Receptor gamma (RORg) (AID 2283011)
Method in brief: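 Chimeric RORg-Gal4 transactivation in transfected HepG2; 24 h exposure; RT-PCR/capillary electrophoresis readout of reporter mRNA, DMSO baseline.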

Chain of human RAR-related Orphan Receptor gamma (RORg), RORC (gene 6097) (P51449 whole entry, looked up): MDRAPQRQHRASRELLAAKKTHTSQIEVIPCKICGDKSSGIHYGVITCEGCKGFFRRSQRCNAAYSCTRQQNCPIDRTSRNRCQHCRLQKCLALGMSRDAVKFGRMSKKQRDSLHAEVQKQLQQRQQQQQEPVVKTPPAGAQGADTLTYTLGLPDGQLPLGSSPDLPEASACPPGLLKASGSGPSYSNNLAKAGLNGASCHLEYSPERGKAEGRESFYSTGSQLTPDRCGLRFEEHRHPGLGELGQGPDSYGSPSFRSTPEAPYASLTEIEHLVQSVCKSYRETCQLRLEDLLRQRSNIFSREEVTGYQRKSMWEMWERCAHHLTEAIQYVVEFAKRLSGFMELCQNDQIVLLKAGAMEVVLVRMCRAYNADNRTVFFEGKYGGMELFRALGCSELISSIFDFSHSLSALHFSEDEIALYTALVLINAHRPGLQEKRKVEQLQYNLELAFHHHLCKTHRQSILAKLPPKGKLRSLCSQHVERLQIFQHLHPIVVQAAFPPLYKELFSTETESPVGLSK

outcome, inactive:
CC(=O)C(=O)O
O=C(O)c1cccc([N+](=O)[O-])c1
O=C=NC1CCC(CC2CCC(N=C=O)CC2)CC1 (centres undefined)
Nc1cc(Cl)c(O)c(Cl)c1
COc1ccnc(CS(=O)c2nc3cc(OC(F)F)ccc3[nH]2)c1OC (centres undefined)
CCO[Si](CCCS)(OCC)OCC
CCc1c(C)cc(N)c(CC)c1N
CCCCC[Si](OCC)(OCC)OCC
COC(C)CCO (centres undefined)
O=S(=O)(O)c1ccc(O)c2ncccc12
COc1ccc(Cl)cc1C
Cc1cccc(C)c1[N+](=O)[O-]
Nc1ccc(F)c([N+](=O)[O-])c1
Cc1ccc2ccccc2n1
CCCCC(CC)COCCC#N (centres undefined)
CCC(=O)OCc1ccccc1
CC(=O)Nc1ccccc1O
COc1cc(C)cc(O)c1
CC(=O)Nc1ccc(C)cc1C
CC(CCO)CCCC(C)(C)O (centres undefined)
O=Cc1ccc(Cl)c([N+](=O)[O-])c1
Clc1nc(C(Cl)(Cl)Cl)c(Cl)c(Cl)c1Cl
O=P(c1ccccc1)(c1ccccc1)c1ccccc1
CC(O)C(C)O (centres undefined)
OC1OC[C@@H](O)[C@H](O)[C@H]1O (some centres undefined)
Cc1c(N(C)C)c(=O)n(-c2ccccc2)n1C
COc1ccc(OC)c(OC)c1
CCCCCCCCCCCCCCCC(=O)OC[C@H](O)[C@H]1OC(=O)C(O)=C1O
C/C=C(\C)C(=O)OCc1ccccc1
